# This is a sample that favours compounds with a hit; in the whole collection about 10% have one here.
# BAZ2B inh: qHTS Assay for Inhibitors of BAZ2B. AID 504333, 2011. AlphaScreen BAZ2B-H3K14Ac peptide displacement. 360,000 tested, 4.4% active. Potency, µM (series often up to 114 µM), most hits filed as inhibitors. Bromodomain adjacent to zinc finger domain protein 2B (Homo sapiens), Q9UIF8; note: nearly all actives have a fitted effect of over 60% in size
#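 Complex of BAZ2B and biotin-H3K14Ac (50 nM apiece) forms over 30 min at RT, then faces library compounds up to 110 uM for another 30 min; AlphaScreen beads added, 20 min dark incubation, luminescence read.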
# HP1b binding inh: HTS for Inhibitors of HP1-beta Chromodomain Interactions with Methylated Histone Tails | 390,000 tested, 0.56% active | AID 540317, 2011 | Potency, µM (top dose mostly 114 µM), usual class: inhibitors | AlphaScreen HP1-beta / biotin-H3K9me3 peptide binding; note: nearly all actives have a fitted effect of over 70% in size
#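 AlphaScreen: HP1-beta (50 nM) preformed 30 min with biotin-H3(1-18)K9me3 peptide (50 nM) in PBS pH 7.4, 0.01% Tween-20. Compound added for 30 min at RT, then streptavidin donor/nickel chelate acceptor beads (10 ug/mL) for 30 min.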
# Six1-Eya2 inh: qHTS Assay for Inhibitors of the Six1/Eya2 Interaction; activity change, % (test concentration not listed); AlphaScreen GST-Six1/His-Eya2 binding, biochemical; stronger effect = lower value; 360,000 tested, 0.56% active; Homeobox protein SIX1 (Homo sapiens) + Protein phosphatase EYA2 (Homo sapiens), …; AID 651725, 2012; in the data active = activity change below about -65%; inconclusive = mostly about -30% to -63%
#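 Six1/Eya2 binding was read as AlphaScreen signal after compounds were pinned into GST-Six1 plus His-tagged Eya2 (5X stock 250/500 nM) in pH 8.0 Tris/NaCl/TCEP buffer, beads added, then incubated 1 h, 37 C, dark.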
# G9a inh: qHTS Assay for Inhibitors of Histone Lysine Methyltransferase G9a; Potency, µM (series often up to 102 µM), hits mostly inhibitors; 350,000 tested, 8.8% active; Histone-lysine N-methyltransferase EHMT2 (Homo sapiens), Q96KQ7; G9a H3K9 monomethylation, AlphaScreen, 2 h; AID 504332, 2011; note: nearly all actives have a fitted effect of over 75% in size
#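 Using a bead-based AlphaScreen, monomethylated H3K9 product from 2 h room-temperature reactions (G9a 20 nM, peptide 500 nM, SAM 20 uM) was detected with 0.5 ug/mL rabbit anti-H3K9me1 antibody.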
# CtBP-E1A blk: qHTS Assay for Inhibitors of the CtBP/E1A Interaction. CtBP / adenovirus E1A interaction (AlphaScreen). AlphaScreen GST-E1A/His-CtBP binding, 1536-well; stronger effect = lower value. activity change, % (test concentration not listed). 340,000 tested, 0.49% active; in the data active = activity change below about -65%; inconclusive = mostly about -30% to -63%
#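 Homogeneous bead-based format: GST-tagged E1A captured on glutathione donor beads, His-tagged CtBP on nickel acceptor beads; compounds precede bead addition by 2 h at 37 °C.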
# JMJD2A Tudor: qHTS Assay for Inhibitors of JMJD2A-Tudor Domain. Lysine-specific demethylase 4A (Homo sapiens), O75164. Potency, µM (titrated, usually from 114 µM), usual class: inhibitors. 390,000 tested, 4.4% active. AlphaScreen JMJD2A-Tudor / H3K4me3 peptide binding; note: nearly all actives have a fitted effect of over 50% in size
# A number is an active result; i = inactive; ? = inconclusive; nt = no result shown; ! = not active in a repeat; [ ] = remark or other dose. Unless noted, calls come from the whole dose curve; as a rule, active = well fitted inhibition curve with a large enough effect; inconclusive = small, poorly fitted or top-dose-only effect; inactive = no such curve, though single readings can be large or run the other way.
SMILES,BAZ2B inh,HP1b binding inh,Six1-Eya2 inh,G9a inh,CtBP-E1A blk,JMJD2A Tudor
COc1ccc(-n2nnnc2C2CCN(S(=O)(=O)c3ccc(NC(C)=O)cc3)CC2)cc1,i,i,nt,i,nt,i
Cc1c(C(=O)c2ccc(N(C)C)cc2)c2ccccn2c1CCC#N,?,?,i,45µM,i,?
Cc1ccc(C)c(Nc2nc(N)c3ccccc3n2)c1,i,i,i,50.1µM,i,i
COc1ccc(CCNC(=O)Cn2c(=O)c3sccc3n(CC(=O)Nc3cccc(C(F)(F)F)c3)c2=O)cc1OC,i,i,nt,i,nt,i
O=C(CCc1c[nH]c2ccccc12)OCc1cccc([N+](=O)[O-])c1,?,?,i,39.8µM,i,?
COc1cc2c(cc1OC)C(c1ccc(N(C)C)cc1)CC(=O)N2 (stereo not drawn),?,i,i,?,i,?
C/C=C/Cn1c(SCCCc2ccccc2)nc2c1c(=O)[nH]c(=O)n2C,i,i,i,44.7µM,i,i
Cc1ccc(/C(O)=C2/C(=O)C(=O)N(CCCn3ccnc3)C2c2cccnc2)cc1 (stereo not drawn),nt,i,i,nt,i,i
CC(NS(=O)(=O)c1ccccc1)C(=O)NC1CCCC1 (stereo not drawn),i,i,i,i,i,i
COc1cccc(N2C(=O)CC(N3CCN(CCN=CC4=C(O)CC(C)(C)CC4=O)CC3)C2=O)c1 (stereo not drawn),i,i,i,i,i,i
CCN1C(=NCC(C)C)N[C@@H](c2cccc(F)c2)C(C(=O)OC)=C1C,?,i,i,40µM!,i,?
Cc1cc(C)c(NC(=O)c2sc3nc(C)[nH]c(=O)c3c2C)c(C)c1,i,nt,nt,i,nt,nt
O=S(=O)(Nc1ccc(N=Nc2ccccc2)cc1)c1ccccc1,35µM,45µM,?,32µM,i,35µM
CCC(=C(c1ccc(OC)cc1)c1ccc(OC)cc1)c1cn(CC(O)CN2CCN(C)CC2)c2ccccc12 (stereo not drawn),45µM,50µM,i,40µM,i,28µM
CN(C)c1ccnc(C(=O)O)c1,22.4µM,i,?,4.47µM,i,0.708µM
COc1ccccc1OC(C)C(=O)Nc1cccc(-c2nc3ccccc3o2)c1 (stereo not drawn),i,i,nt,i,nt,i
Cc1ccc(N2CCN(C(=O)c3cc(S(=O)(=O)N4CCCCC4)c[nH]3)CC2)c(C)c1,i,i,nt,i,nt,i
O=[N+]([O-])c1ccc(N2CCCCC2)c(-c2nn[nH]n2)c1,?,i,i,45µM,i,i
COC(=O)c1ccccc1NC(=O)c1cnc(Nc2ccc(OC)cc2)c2ccccc12,i,i,nt,i,nt,i
CCN(CCNC(=O)CN1CCN(Cc2ccc(Cl)cc2)C1=O)c1ccccc1,?,i,i,11.2µM,i,i
c1ccc(-n2nnnc2SCc2cn3cccnc3n2)cc1,i,i,i,i,i,i
COc1ccc(C(=O)NCC(=O)OCc2cc(=O)n3nc(C4CCCCC4)sc3n2)cc1,i,i,nt,i,nt,i
O=C(CNC(=O)c1ccco1)Nc1ccc2c(c1)OCCO2,i,i,i,i[0.501 µM],i,i
C[C@@H]1NC(=O)[C@H](CC(N)=O)NC(=O)c2cc([N+](=O)[O-])cc(I)c2OCC[C@@H](C(=O)NC(CC(=O)O)C(N)=O)NC1=O (stereo partly drawn),i,i,i,28.2µM,i,i
